# This is a sample that favours compounds with a hit; in the whole collection about 9.2% have one here.
# Rab9 prom act: Rab9 promoter activation. 320,000 compounds, 2.8% hits. Potency, µM (top dose mostly 9.22 µM), without a hit: top-dose activation, negative = inhibition, hits mostly activators. Huh7 Rab9 promoter-luciferase reporter, luminescence, 24 h. AID 485297; note: % of control where 0% means no effect; nearly all actives have a fitted effect of over 60% in size
#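 Luminescence read-out: Huh7 cells stably expressing Rab9-luciferase, treated 24 h with compound at 37 °C, then lysed with luciferase reagent for 10 min at ambient before reading.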
# ELG1 DNA repair: blocks ELG1-dependent DNA repair in HEK293T cells; 330,000 compounds, 2.3% hits; Potency, µM (top dose mostly 46.1 µM), inactives show at the highest dose activity change, negative = inhibition, hits mostly inhibitors; HEK293T ELG1-luciferase reporter, luminescence, 16 h; DNA damage induced by 5-fluorouridine; note: % is set by controls: 0 for no effect and ±100 for the full control effect; nearly all actives have a fitted effect of over 55% in size
#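 Luminescence from the luciferase reporter, measured 30 min after ONE-Glo reagent at room temperature, was the read-out. Beforehand, 2,000 cells per well were exposed for 16 hr at 37 °C to 5-fluorouridine together with compound or vehicle.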
# ELG1 genotoxic: induces genotoxicity in HEK293T cells with luciferase-tagged ELG1; HEK293T ELG1-luciferase reporter, luminescence, 16 h; Potency, µM (top dose mostly 46 µM), without a hit: top-dose activity change, positive = activation, usual class: activators; 330,000 compounds, 1.3% hits; AID 504466; note: % of control where 0% means no effect; nearly all actives have a fitted effect of over 60% in size
#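 Reporter readout depends on ELG1 protein level, which increases with genetic stress. After 16 hr compound exposure at 37 °C, luciferase activity was quantified using ONE-Glo.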
# SMN2 splice up: enhancers of SMN2 splice variant expression | HEK293 SMN2-luciferase splicing reporter, luminescence, 30-36 h | Potency, µM (highest dose often 46.1 µM), without a hit: at the highest dose activity change, positive = activation, actives largely listed as activators | 210,000 compounds, 2.8% hits; note: % of control where 0% means no effect; nearly all actives have a fitted effect of over 55% in size
#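 HEK293 cells carry an SMN2 […]–luciferase reporter in which exon 7 inclusion puts luciferase in frame. Cells were plated 10-12 h before compound addition, then incubated 30-36 h at 37C. ONE-Glo luminescence was read; sodium butyrate at 4.5 mM final served as control.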
# NPC1 promoter act: activators of NPC1 promoter | Huh7 NPC1 promoter luciferase reporter, 24 h | Potency, µM (doses to about 9.22 µM), without a hit: at the top dose activation, usual class: activators | 320,000 compounds, 2.4% hits; note: % of control where 0% means no effect; nearly all actives have a fitted effect of over 60% in size
#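 Quantitative HTS used a cell-based reporter: Huh7 cells stably bearing the NPC1 promoter upstream of luciferase were treated with compounds for 24 h, and promoter activation was read as luminescence.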
# FLuc modulator: inhibits or activates purified firefly luciferase, miR-21 counter-screen. P08659. Potency, µM (top dose mostly 57.5 µM), for inactives: at the top dose activity change, negative = inhibition, hits mostly inhibitors. 360,000 compounds, 6.9% hits. purified FLuc, Km substrates, luminescence inhibition;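 note: plate controls were vehicle for no effect and reference inhibitor for full effect; nearly all actives have a fitted effect of over 55% in size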
# Target sequence (P08659 whole entry, looked up): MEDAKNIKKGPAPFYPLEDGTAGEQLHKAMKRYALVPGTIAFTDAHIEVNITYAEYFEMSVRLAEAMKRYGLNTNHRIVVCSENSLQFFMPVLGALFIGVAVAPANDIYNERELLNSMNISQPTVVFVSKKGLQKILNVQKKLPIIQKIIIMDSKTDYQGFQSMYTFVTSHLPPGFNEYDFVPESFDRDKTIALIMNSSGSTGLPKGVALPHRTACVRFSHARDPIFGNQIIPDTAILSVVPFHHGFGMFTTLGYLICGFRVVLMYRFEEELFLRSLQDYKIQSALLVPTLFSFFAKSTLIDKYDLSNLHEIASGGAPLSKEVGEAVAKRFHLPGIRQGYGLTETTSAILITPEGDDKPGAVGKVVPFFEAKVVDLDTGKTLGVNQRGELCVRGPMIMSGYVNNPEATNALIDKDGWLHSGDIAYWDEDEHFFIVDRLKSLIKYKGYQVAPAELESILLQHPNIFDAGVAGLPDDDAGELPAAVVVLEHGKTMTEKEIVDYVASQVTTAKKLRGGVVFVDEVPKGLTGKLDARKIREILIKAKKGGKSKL
#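 Biochemical qHTS of compounds, final roughly 60 µM downward over six points, against 10 nM purified firefly luciferase using Km concentrations of substrates (10 uM D-luciferin, 10 uM ATP) in Tris acetate pH 7.5 buffer; luminescence output.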
# An asterisk follows results filed as active; ? = inconclusive; / = no result shown; [ ] = dose if it differs, or a comment. Calls come from the whole dose curve; as a rule, active = well fitted curve in the direction sought with a large enough effect; inconclusive = small, poorly fitted or top-dose-only effect, or another doubt; inactive = no such curve, though single readings can be large; an effect the other way counts as inactive or inconclusive. Potency is the fitted concentration of half-maximal effect.
SMILES,Rab9 prom act,ELG1 DNA repair,ELG1 genotoxic,SMN2 splice up,NPC1 promoter act,FLuc modulator
Cc1ccc(Nc2nc(COC(=O)C3CC3)cs2)cc1,3.2µM*,?,?,?,?,4.3µM*
Cc1ccc(NC(=O)Nc2ncccc2C)cc1,2µM*,?,28%,10µM*,2.8µM*,7.6µM*
CCCOc1cccc(C(=O)NCCNC(=O)c2cnccn2)c1,4%,4%,0%,/,-1%,1%
O=C(Nc1ccc2nc(SCC(=O)N3CCCC3)sc2c1)c1ccccc1F,/,/,/,/,/,24µM*
Cc1cccc(NC(=O)c2nc[nH]c2C(=O)N(C)Cc2ccccc2)c1,1%,?,3%,/,7%,?
Cc1ccc(-c2cc(C(=O)NC3CCCCC3)no2)cc1,3.5µM*,?,17%,/,2.5µM*,?
c1ncc(-c2ccc3c(c2)OCO3)c(NCCc2cnc[nH]2)n1,/,/,/,-6%,/,/
Clc1ccc(Nc2nc(N3CCOCC3)nc(N3CCOCC3)n2)cc1Cl,-13%,1.6µM*,8%,/,-14%,0%
CC1=NN(C(N)=S)C(=O)C1N=Nc1c(C)cc(C)cc1C (stereo not drawn),26%,27%,?,-26%,-1%,?
Cc1sc2ncn(CC(=O)N3CCN(c4ccc(F)cc4)CC3)c(=O)c2c1S(=O)(=O)N1CCCCC1,/,/,/,-3%,/,2%
O=C(CSCc1ccc(Cl)cc1)NCCSCc1ccco1,-3%,9%,-2%,/,-11%,-16%
CCCc1c(C(=O)Nc2cc(C)on2)cnn1-c1ccccc1,-3%,-7%,0%,/,1%,-2%
O=C(N/N=C/c1ccc(OC(=O)c2ccccc2Cl)cc1)c1ccccn1,?,?,8.2µM*,/,2.8µM*,1.5µM*
Cn1ncc([N+](=O)[O-])c1C(=O)Nc1ccc(Cl)cc1,6%,-6%,-3%,/,-3%,1%
COc1ccc(C2CC(c3ccccc3)=NN2C(=O)COC(=O)c2cccc(O)c2)cc1 (stereo not drawn),/,16µM*,-7%,/,/,/
Cn1c(NCc2cccc(Br)c2)nc2ccccc21,3%,?,?,-10%,-1%,-15%
CCOc1ccc2nc(N=NC3=C(O)CC(C)(C)CC3=O)sc2c1,-35%,?,-3%,-62%,18%,?
COc1cccc(CNC(=O)c2nn(-c3ccc(C)cc3)c(=O)c3c2c2ccccc2n3C)c1,/,/,/,2%,/,2%
Cc1cccc(NC(=O)C2CCN(S(=O)(=O)c3c(C)noc3/C=C/c3ccco3)CC2)n1,-34%,13µM*,-6%,-45%,-13%,5%
Clc1ncccc1-c1nnn(-c2ccccc2)n1,1.4µM*,?,6.5µM*,/,1.1µM*,2.4µM*
Cc1ccc(/C=C/C(=O)Nc2cccc3cccnc23)o1,7%,?,1%,7%,-2%,17µM*
Cc1ccccc1Nc1nc(N)nc(COC(=O)CCNS(=O)(=O)c2ccccc2)n1,2%,21%,27%,/,-3%,6%
CC(C)(C)C(=O)Nc1sc(-c2ccccc2)cc1C(=O)O,3.2µM*,?,15%,/,4.5µM*,11µM*
CCOc1cccc2cc(-c3cn4c(n3)sc3ccccc34)c(=O)oc12,/,/,/,/,/,0.48µM*
CC(=O)N1CCN(c2ccc(NC(=O)c3cccc(Cl)c3)cc2)CC1,?,?,?,/,2.2µM*,?
SMILES,Rab9 prom act,ELG1 DNA repair,ELG1 genotoxic,SMN2 splice up,NPC1 promoter act,FLuc modulator
O=C(NCCc1ccccc1)c1nc2nc(-c3cccs3)cc(C(F)(F)F)n2n1,14%,?,-8%,?,12%,-20%
CCn1nc(NC(=O)c2ccccc2)c2cc3cccc(C)c3nc21,-2%,7.3µM*,-10%,/,2%,-14%
CCN1CCN(C(=O)c2nn(-c3ccc(C)cc3)c(=O)c3c2c2ccccc2n3C)CC1,1%,18%,7%,25µM*,6%,4%
Cc1cc(C(=O)Nc2ccccc2)c(C)o1,-2%,?,?,-16%,-3%,?
O=C(O/N=C1\CCCc2ccccc21)C1CC1,1%,4%,-2%,-14%,-5%,?
O=C(c1ccc(-c2ccccc2)cc1)N1CCCC1,11%,?,?,-2%,1%,?
O=C(NCc1ccccc1)c1cc2ccc(O)cc2oc1=O,3.2µM*,?,?,/,?,12µM*
COc1cc2c(C#N)c(N3CCN(C)CC3)nc(N)c2c(N)n1,8%,3%,?,13%,-4%,?
CC(/C=N/NC(=O)c1ccc(Cn2cc([N+](=O)[O-])cn2)o1)=C\c1ccccc1,4%[1.84 µM],?,12%,/,?,2.4µM*
Cc1ccc(Nc2ncc3c(n2)CC(C)(C)CC3=O)cc1,1.6µM*,?,?,11µM*,2.2µM*,12µM*
Cc1csc(NC(=O)NCC2CCCC(CNC(=O)Nc3nc(C)cs3)C2)n1 (stereo not drawn),20%,?,-1%,/,3.5µM*,?
Cc1ccccc1C(=O)Nc1nc(-c2cccnc2)cs1,2%,0%,3%,/,15%,-2%
O=C(Nc1ccc2ccccc2n1)c1ccc(Cl)cc1,0.63µM*,?,?,/,1µM*,2.1µM*
Cc1cc(NCc2ccccn2)n2nc(C)c(-c3ccc(Cl)cc3)c2n1,-32%,26µM*,-11%,/,-11%,?
COc1ccc(NC(=O)c2cc([N+](=O)[O-])ccc2NC(=O)CNCc2ccccn2)c(OC)c1,3%,-12%,-5%,/,3%,0%
Cc1oc2c(c1C(=O)Nc1cccc(C(=O)O)c1)CCCC2,?,?,?,14%,?,19µM*
CCN(CC(=O)NCc1ccc(F)cc1)C(=O)/C=C/c1ccco1,-4%,0%,?,-5%,-3%,-1%
COc1ccc(-c2cc(-c3ccc(Cl)cc3)n[nH]2)c(O)c1,2.5µM*,?,?,/,1.8µM*,6µM*
Cc1ccc(/C(O)=C2/C(=O)C(=O)N(Cc3ccco3)C2c2cccs2)cc1 (stereo not drawn),-3%,-2%,1%,11%,-4%,24µM*
Cc1nc([N+](=O)[O-])nn1C12CC3CC(CC(Cl)(C3)C1)C2,-5%,2%,-1%,-9%,0%,0%
O=C(Nc1nc2ccccc2s1)c1cc(-c2ccccc2)nn1-c1ccccc1,16%,?,-4%,84%,17%,?

# Screening results as filed in PubChem.
